# High-throughput results from PubChem.
# A selection: hits, their analogues and other compounds. The true share with any hit is near 3.8%.
# aDG glyco act = alpha-DG glycosylation activation. Pro5-aDG cells, alpha-DG glycosylation AlphaScreen (IIH6); 0% Pro5, 100% B10-LARGE cell signal. 360,000 compounds, 0.22% hits. activation, % at 10 µM;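 active = activation of at least 8% versus controls, or a plate z-score of at least 8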;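 note: Pro5 are CHO cells carrying HIG-tagged alpha-DG that lacks glycosylation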
# Cardio protect = protects H9c2 cardiomyocytes from peroxide injury | H2O2 injury protection, ATPLite, 2 h | protection from H2O2 cell death, % at 20 µM | 360,000 compounds, 0.63% hits;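 active = compounds giving at least 50% protection of heart cells from peroxide-induced death in the single-dose screen, raw or plate-pattern-corrected value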;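 note: 0% = DMSO wells with peroxide and 100% = DMSO wells without peroxide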
# Mot1-301 SUMO = SUMOylation pathway inhibition by Mot1-301 growth rescue; growth rescue, % at 18.8 µM; 320,000 compounds, 1% hits; S. cerevisiae Mot1-301 growth rescue, ATP luminescence, 38.5C; percent above DMSO median, 100 means doubled;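 active = every valid replicate shows activation above 250% relative to neutral control wells; inactive = the rest, any valid replicate at or below 250%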;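 note: OY570 slx delta 5 strain wells were the positive control but not used for scaling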
# MPTP block = blocks calcium-induced mitochondrial swelling | AID 602449 | inhibition, % at 10 µM | 360,000 compounds, 1.4% hits | isolated mouse mitochondria, Ca2+ swelling absorbance, 30 min;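 active = inhibition of 50% or more, scaled per plate between neutral and stimulator controls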;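 note: 0% = DMSO wells given calcium and 100% = 1 mM EGTA wells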
# FAS-TE inh = inhibitors of human fatty acid synthase thioesterase domain; P49327; AID 602261; recombinant FAS-TE, OMFH fluorogenic substrate, fluorescence endpoint; 360,000 compounds, 0.67% hits; inhibition, % at 15 µM;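 active = compounds whose normalised, plate-corrected inhibition of enzyme fluorescence in the single-dose primary screen is 50% or more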;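 note: 0% = DMSO with enzyme and 100% = substrate without enzyme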
# CR mimetic SO = lowers age-related superoxide in aged yeast cells; S. cerevisiae aged cells, superoxide DHE fluorescence; active compounds read low; AID 2690; 330,000 compounds, 0.18% hits; superoxide response (% of plate mean), % at 10 µM;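 active = superoxide response under a set limit, about three screen SD below normal, cut at about 65% in these data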;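 note: yeast aged for seven days with compound at 30 °C before DHE staining; 100% = average MFI of all compound-treated wells on the plate with controls excluded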
# Active calls of the source: *; / = no result given.
SMILES,aDG glyco act,Cardio protect,Mot1-301 SUMO,MPTP block,FAS-TE inh,CR mimetic SO
CCOC(=O)c1sc(NC(=O)c2cccc(S(=O)(=O)N3CCN(C)CC3)c2)cc1C,0,1,4,1,-10,107
CCCCCCN1C[C@H](O)[C@@H](n2cc(C3CC3)nn2)C[C@@H]1c1ccc(OC)cc1,0,-10,/,-3,8,/
N#Cc1sc(C(N)=O)c(-c2ccccc2)c1-c1ccccc1,0,-7,1,2,-1,109
Cn1c(=O)c2[nH]c(NN=Cc3ccc(Br)cc3)nc2n(C)c1=O,-1,58*,/,0,-4,/
O=c1[nH]nc(Cc2ccccc2)c2ccccc12,0,64*,11,0,-7,97
COc1cccc(CNC(=O)Cc2ccc(NC(=O)C3=C(C)OCCS3)cc2)c1,0,-14,1,1,6,125
CCOC(=O)N1CCN(C(=O)C[C@@H]2C[C@@]3(C(=O)OCC)CCCC=C3N(Cc3ccccc3)C2=O)CC1,0,/,/,0,/,/
Cn1c(-c2cccc(Br)c2)cnc1NCc1ccccc1O,0,-5,25,2,6,88
CC(C(=O)Nc1ccccn1)c1ccccc1 (configuration not stated),0,-1,199,-1,3,96
COC(=O)C1=C(C(=O)OC)[C@@H]2N(Cc3ccccc3)c3ccccc3[C@@]23C[C@@H](C(=O)OC)N(C(=O)c2ccc(Br)cc2)C3=N1,2,2,-10,-1,84*,88
CSc1ccc(C(=O)C2CCCN(C(=O)c3cc4cc(F)ccc4[nH]3)C2)cc1 (configuration not stated),0,-11,447*,0,15,114
CCC(C)[C@H](NC(=O)[C@H](Cc1ccccc1)n1c(=O)[nH]c2ccccc2c1=O)C(=O)N1CCC(C(=O)O)CC1 (some centres not stated),0,0,-8,-1,-4,143
NC(=O)c1oc2ccccc2c1NC(=O)c1ccco1,0,72*,4,-1,0,90
O=C(CCc1nc2ccccc2c(=O)[nH]1)N1CCN(S(=O)(=O)c2ccc(F)cc2)CC1,0,86*,3,0,-6,82
Cc1ccc(N2C(=O)CC(Sc3cccs3)C2=O)cc1 (configuration not stated),0,-10,320*,2,-2,92
O=C(CN1C(=O)C2CC=CCC2C1=O)Nc1nc(-c2ccc(F)cc2)cs1 (configuration not stated),0,58*,8,-2,2,90
O=C(c1ccco1)N1CCN(CCOCCOc2cccc3ccccc23)CC1,0,5,7,2,-1,94
C[C@H]1[C@H](C)CC[C@]2(C(=O)O)CC[C@]3(C)C(=CC[C@@H]4[C@@]5(C)C[C@@H](O)[C@H](O)C(C)(C)[C@@H]5CC[C@]43C)[C@H]12,0,2,510*,3,-14,104
O=C(Nc1nnc(C2CC2)o1)c1ccc(S(=O)(=O)N2CCCc3ccccc32)cc1,1,45,-30,-24,6,103
O=C(CCCSc1ccccc1)Nc1nc(-c2ccccn2)cs1,2,64*,4,-4,0,108
Cc1sc2nc(CSCC(=O)N(CCC#N)c3ccccc3F)[nH]c(=O)c2c1C,0,59*,/,0,-6,/
Cc1ccc(N=Cc2cc(Br)cc(Cl)c2O)cc1,0,76*,77,1,2,89
COc1ccc(C(N)c2csc(Nc3cc(Oc4ccccc4)ncn3)n2)cc1 (configuration not stated),2,5,/,1,-5,/
Cc1nn(CC(=O)NCCCN2CCN(Cc3ccccc3)CC2)c(=O)c2cc(-c3ccccc3)nn12,4,-10,-1,12,-1,93
COc1cc(-c2cc3nc(NCCOc4ccccc4)ccn3n2)cc(OC)c1OC,0,92*,/,0,18,/
SMILES,aDG glyco act,Cardio protect,Mot1-301 SUMO,MPTP block,FAS-TE inh,CR mimetic SO
O=C(NC1CCCC1)C(c1cccnc1)N(C(=O)c1csnn1)c1ccc(F)cc1 (configuration not stated),0,7,16,2,-3,99
Cn1ncc2c(Nc3ccc(O)cc3)nc(Cl)nc21,0,10,10,-1,-1,99
Cc1cnc(NC(=O)CSc2nc3ccccc3c(=O)[nH]2)s1,0,59*,-9,1,-3,99
COC1OCC(O)C(NC(=O)N(C)N=O)C1O (configuration not stated),0,3,/,-1,-6,/
Cc1ccc(C(NC(=O)C(C)C)c2cc([N+](=O)[O-])c3cccnc3c2O)cc1 (configuration not stated),0,51*,-12,5,17,112
O=C(Nc1ccc(-c2nc3ccccc3[nH]2)cc1)c1ccco1,1,-11,225,0,-3,93
O=CNc1cc(-c2ccc(C(=O)NC3CC3)cc2)cn2c(-c3ccc(F)c(Cl)c3)cnc12,1,60*,/,0,24,/
CC[C@]12c3[nH]c4ccccc4c3CCN1C(=O)C(CC(=O)NCCCN(C)C)C[C@@H]2C(=O)N1CCN(C(=O)C2CC2)CC1 (some centres not stated),0,11,-15,1,-5,104
COc1cc(OC)cc(N(C(=O)c2ccco2)C(C(=O)NC2CCCC2)c2ccc(N3CCOCC3)cc2)c1 (configuration not stated),0,2,21,-1,10,102
Oc1ccc(Br)cc1/C=N/N1CCCCC1,0,-14,-1,2,17,110
CNc1ccccc(C(=O)/C=C/c2ccccc2OC)c1=O,0,51*,-15,1,-7,118
O=C(CNC(=O)c1ccc2ccccc2c1)NCc1ccccc1F,0,-2,-15,-1,0,109
Cc1ccc(C)c(Cn2nnc3c(=O)[nH]c(C4CCN(C(=O)c5ccco5)CC4)nc32)c1,0,4,2,-1,4,96
CCOC(=O)c1cnc(-n2nc(C)cc2C)nc1NCCc1ccccc1,3,61*,5,9,6,70
CC/C(C)=N\N=C\c1c(O)n(CC)c2cc(C3=NNC(=O)CC3)ccc12,0,61*,-20,0,-2,95
O=C(CCCCC(=O)NN=Cc1ccccc1O)NN=Cc1ccccc1O,1,60*,/,1,0,/
CCC(=O)Nc1sc2c(c1C#N)CCC2,0,-5,5,1,-4,95
COc1cccc(/C=C/C(=O)c2ccc(C)c([N+](=O)[O-])c2)c1,0,-11,500*,0,-6,94
Cc1ccc(S(=O)(=O)Nc2ccc3ccccc3c2[N+](=O)[O-])cc1,0,-6,/,26,3,/
CC(C)C(=O)Nc1ccc(N2CCCC2)c(Cl)c1,0,-7,497*,-1,0,98
Cc1ccc(C(=O)CC(=O)COc2ccc(Cl)cc2C)cc1,0,64*,-7,0,10,72
O=S(=O)(c1ccccc1)C1CC1(c1ccccc1)c1ccccc1 (configuration not stated),0,0,/,-1,20,/
